Data as given in PubChem BioAssay (NCI).
This is part of a sample that, as a whole, favours compounds with a hit. Of some 83,000 tested, about 20% had one in any assay.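 48-hour exposure, single concentration, 96-well plates; percent growth endpoint where 0 means no net growth. Active: below 10.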 Active and inactive are the calls of the source.

The molecules below were run on SK-MEL-28 melanoma (assay: NCI-60 one-dose screen, 48 h (100 = growth as untreated, 0 = no growth, -100 = all killed)). Conditions: 10 µM unless noted.

| Compound | growth |
| --- | --- |
| COc1cc(OC)c2c(=O)c3c(CC=C(C)C)cc(OC)c(O)c3oc2c1 | 88.4% (inactive) |
| COC(=O)c1c2c(c[n+]([O-])c1C)C(=O)C=C(NCc1ccccc1)C2=O | -71.4% (active) |
| N#C/C(=C\c1ccc(-c2cccc(Cl)c2)o1)C(=O)Nc1ncc(Cc2ccc(Cl)cc2)s1 | 66.8% (inactive) |
| O=C(/C=C/c1ccccc1)c1ccc(-n2cc(CN3CCN(c4cc5c(cc4F)c(=O)c(C(=O)O)cn5C4CC4)CC3)nn2)cc1 | 88.2% (inactive) |
| N#Cc1ccc(/C=C/c2cn(-c3ccccc3)nc2-c2cccc([N+](=O)[O-])c2)cc1 | 66.3% (inactive) |
| c1ccc(Cn2cc3c(c2-c2ccccc2)CCc2cnoc2-3)cc1 | 59.5% (inactive) |
| NCCCNc1nc2ccccc2c2c(=O)c3cc(Cl)ccc3sc12 | -30% (active) |
| Cc1cc(C)c2c(c1)N(C)c1ncnc(-n3c(C)nc4cc(C)ccc43)c1CC2C (centres undefined) | 59% (inactive) |
| CSc1ccc2c3c(n(CCCn4ccnc4)c(=O)c2c1)-c1ccccc1C3=O | 78.5% (inactive) |
| COc1ccc(C(=O)/C=C/c2ccccc2)cc1S(N)(=O)=O | 107% (inactive) |
| COc1ccc(/C=N/Nc2c3ccccc3nc3ccccc23)cc1 | 108% (inactive) |
| CC1(C)CC[C@]23CC[C@]4(C)[C@H](CC[C@@H]5[C@@]6(C)C/C(=C/O)C(=O)C(C)(C)[C@@H]6CC[C@]54C)[C@H]2[C@H]1OC3 | 107% (inactive) |
| CS(=O)(=O)Nc1cc(-c2ccc3ncnc(Nc4ccc5c(cnn5Cc5ccccc5F)c4)c3c2)cnc1Cl | 17.5% (inactive) |
| Cc1nc2sc(C(=O)Nc3cccc4ccccc34)c(N)c2cc1C(=O)c1ccccc1 | 59.8% (inactive) |
